In PubChem BioAssay:

Assay: viability loss with induced miR-34 in A549 – imaging, A549 dox-inducible miR-34, nuclei and caspase counts, primary screen (AID 1347080); also: test concentration not given here
Details: A549 miR-34 inducible, Hoechst nuclei count, 48 h; measured here: total cells with miR-34 induction; stronger effect = lower value

Row | SMILES | cell count
1 | CCCCCC(=O)OC[C@H](CO)OC(=O)CCCCC | 5390
2 | CN(C)c1cc(NC(=O)CNC(C)(C)C)c(O)c2c1C[C@H]1C[C@@H]3C(C(=O)C(C(N)=O)=C(O)[C@H]3N(C)C)C(=O)C1=C2O (stereo not given in full) | 8740
3 | N#Cc1cc2c(OCC(O)CN3CCN(C(c4ccccc4)c4ccccc4)CC3)cccc2[nH]1 (stereo not given) | 1480
4 | CC(C)(CCCCCCCCCCC(C)(C)CC(=O)O)CC(=O)O | 6090
5 | N[C@@H](Cc1ccc(O)c([N+](=O)[O-])c1)C(=O)O | 5730
6 | CCCCCCCCCCCCCCCCOC[C@@H](CO)SC(C)=O | 5400
7 | CCCCCCCCCCCCCCCC(=O)N[C@H](C)CO | 5780
8 | CCCCC[C@H](O)/C=C/[C@@H]1[C@@H](C/C=C\CCCCO)[C@@H](O)C[C@H]1O | 5490
9 | CC(C)OC(=O)CCC/C=C\C[C@@H]1[C@@H](/C=C/[C@H](O)CCc2ccccc2)[C@H](O)C[C@@H]1O | 6060
10 | CCCCC[C@H](O)/C=C/[C@H]1CCC(=O)[C@@H]1CCCCCCC(=O)O | 5360
11 | CC(C)(C)OC(=O)N1CCC(OCc2nc(-c3ccncc3)no2)CC1 | 5600
12 | CC(C)OC(=O)CCC/C=C\C[C@@H]1[C@@H](/C=C/[C@H](O)C2Cc3ccccc3C2)[C@@H](F)C[C@@H]1O | 5350
13 | CC/C=C\C/C=C\C/C=C\C/C=C\CCCCCCC(=O)O | 5320
14 | CCCCC[C@H](O)/C=C/[C@@H]1[C@H]2C/C(=C\CCCC(=O)O)C[C@H]2C[C@H]1O | 6140
15 | CC(C)(O)c1ccccc1CC[C@H](SCC1(CC(=O)O)CC1)c1cccc(/C=C/c2ccc3ccc(Cl)cc3n2)c1 | 5500
16 | O=C(O)CCCCCCC1C(=O)N(Cc2ccccc2)C(=O)N1NCC(O)C1CCCCC1 (stereo not given) | 5360
17 | N=C(N)SCCC[C@H](N)C(=O)O | 5850
18 | CCCCCCCCCCCCCCCCCCCC(=O)NCCO | 6530
19 | O=C1OC2(c3ccc(O)cc3Oc3cc(Oc4ccc(O)cc4)ccc32)c2ccccc21 (stereo not given) | 6230
20 | CCCCC(C)(C)[C@H](O)/C=C/[C@H]1CCC(=O)[C@@H]1C/C=C\CCCC(=O)O | 6270

Row | SMILES | cell count
21 | CCCCCC/C=C\CCCCCCCC(=O)OCC | 5560
22 | CC1CCN=C(N)C1 (stereo not given) | 6190
23 | COc1ccc(/C=C/C(=O)CC(=O)/C=C/c2cccc(O)c2OC)cc1O | 3510
24 | CCCCC/C=C\C/C=C\CCCCCCCC(=O)OCC(COC(=O)CCCCCCCCCCCCCCC)OC(=O)CCCCCCC/C=C\CCCCCCCC (stereo not given) | 5950
25 | CCCCC/C=C\C=C\[C@H](O)CCCCCCCC(=O)O | 5810
26 | CCCCC[C@H]1/C=C/[C@@H]2[C@@H](C/C=C\CCCC(=O)O1)[C@@H](O)C[C@H]2O | 4270
27 | CCCCC[C@H](O)/C=C/[C@@H]1[C@@H](C/C=C\CCCCCC(=O)O)[C@@H](O)C[C@H]1O | 5260
28 | CCCCCC(=O)CC[C@H]1C=CC(=O)[C@@H]1C/C=C\CCCC(=O)O | 5230
29 | C[C@]12CC[C@@H]3c4cc(O)c(O)cc4CC[C@H]3[C@@H]1CC[C@@H]2O | 5010
30 | CCCCCCCCCCCCC/C=C/[C@@H](O)[C@H](CO)NC(=O)CCCCC | 5840
31 | CCCCCCCCCCCCCCCC(=O)SCCOP(=O)([O-])OCC[N+](C)(C)C | 6100
32 | O=C(O)CCC/C=C\C[C@H]1C(=O)C[C@@H](O)[C@@H]1/C=C/[C@@H](O)Cc1ccccc1 | 5810
33 | CCCCCCCCCCCCCCCC(=O)OC[C@H](COP(=O)([O-])OCC[N+](C)(C)C)OC(=O)CCCCCCCC(=O)/C=C/C(=O)O | 5750
34 | CC(C)CC[C@@H](O)[C@@H](C)C1CCC2C3CC=C4C[C@@H](O)CC[C@]4(C)C3CC[C@@]21C (stereo not given in full) | 5170
35 | CCCCC[C@H](O)/C=C/[C@@H]1[C@@H](C/C=C\CCCC(=O)N(CC)CC)[C@@H](O)C[C@H]1O | 5500
36 | CC(C)OC(=O)CCC/C=C\C[C@@H]1[C@@H](/C=C/C(F)(F)COc2ccccc2)[C@H](O)C[C@@H]1O | 5900
37 | CCCCCCCCCCOc1ccc(OCC(=O)Cn2cc(C(=O)OC)c3cc(C(=O)O)ccc32)cc1 | 6240
38 | C=C1C(=O)O[C@H](CCCCCCCC)[C@H]1C(=O)O | 6150
39 | CCCCCCCCCCCC(=O)c1nc2ncccc2o1 | 5110
40 | CCCCC[C@H](O)/C=C/[C@H]1[C@H](O)CC(=O)[C@@H]1C/C=C\CCCC(=O)NCCO | 6290
